Bioassay records from PubChem BioAssay.
In the library only some 15% were active in any assay of this set; here they are far more common.
HCV inhibitor = blocks hepatitis C virus; Huh7.5.1 HCVcc-Cre infection, luciferase reporter, 44 h; Potency, µM (titrated, usually from 41.8 µM), for the others: top-dose activity change, negative = inhibition, most hits filed as inhibitors; 340,000 compounds, 3.4% hits; also: potency is read from the fitted curve at half-maximal effect; % is scaled to controls: 0 for no effect and ±100 for the full control effect
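Compounds are dispensed onto cells plated 4 h earlier at 1,000 per well, with HCVcc-Cre virus (about 0.5 moi) added next. Following 44 h of culture, luminescent signal is measured for 15 sec after 15 min with substrate at room temperature.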
Pf growth 48h = P. falciparum growth inhibition at 48 hours (one generation). AID 504832. 310,000 compounds, 5.9% hits. P. falciparum luciferase growth in erythrocytes, 48 h. Potency, µM (titrated, usually from 28.7 µM), without a hit: at the highest dose activity change, negative = inhibition, hits mostly inhibitors; also: potency is read from the fitted curve at half-maximal effect; % is scaled to controls: 0 for no effect and ±100 for the full control effect
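Parasite viability was followed by luminescence of a genomically integrated firefly luciferase. Cultures held 0.1% parasitemia at 2% hematocrit (final), incubated under 5% CO2 at 37 C.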
HCMV inh = human cytomegalovirus inhibition; activity change, negative = inhibition, % at 57.5 µM; HFF cells, HCMV-luciferase reporter, 72 h; active compounds read low; 410,000 compounds, 4.5% hits; in the data active = activity change below about -60%; inconclusive = no clear call, values can overlap the other calls; inactive = above about -39%; also: % is scaled to controls: 0 for no effect and ±100 for the full control effect
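Two compound doses tested in HFFs infected with HCMV-luciferase, MOI 1 PFU/cell, 72 h at 37C. Lysate luminescence read with OneGlo; data normalized against buffer-only and 10uM Salinomycin inhibitor controls.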
Sm TGR block = blocks Schistosoma mansoni thioredoxin glutathione reductase | Q962Y6 | purified TGR, DTNB reduction, TNB absorbance 405 nm | Potency, µM (highest dose often 114 µM), for the others: at the top dose activity change, negative = inhibition, hits mostly inhibitors | 360,000 compounds, 3% hits; also: potency is read from the fitted curve at half-maximal effect; % is scaled to controls: 0 for no effect and ±100 for the full control effect; nearly all actives have a fitted effect of over 60% in size
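First, TGR (20 nM dispensed) and NADPH were mixed with compound. Second, a 15 min room-temperature incubation followed. Third, further NADPH and then DTNB were added to start the reaction. Finally, TNB absorbance was monitored kinetically.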
SARS PLP yeast = SARS-CoV PLP inhibition in yeast; 330,000 compounds, 0.19% hits; S. cerevisiae expressing SARS-CoV PLpro, growth rescue; Potency, µM (titrated, usually from 32.9 µM), for the others: top-dose activity, positive = growth rescue, hits mostly activators; calls by dose curve; also: potency is read from the fitted curve at half-maximal effect; 0% is about no effect; nearly all actives have a fitted effect of over 55% in size
Pf growth 96h = P. falciparum growth inhibition at 96 hour, primary screen for plastid delayed-death inhibitors; Potency, µM (series often up to 28.7 µM), without a hit: at the highest dose activity change, negative = inhibition, hits mostly inhibitors; AID 504834; P. falciparum luciferase reporter growth, 96 h; 320,000 compounds, 6.9% hits; also: potency is read from the fitted curve at half-maximal effect; % is scaled to controls: 0 for no effect and ±100 for the full control effect
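Cell-based qHTS: luciferase-tagged P. falciparum in erythrocytes (2% hematocrit, 0.05% parasitemia final) incubated with compounds for 96 hours, 37 C, 5% CO2; luciferase detection reagent then added and luminescence measured.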
* = called active by the depositor; i = inactive; ? = inconclusive; . = not tested or not shown; [ ] = another dose, or the depositor's remark. Unless noted, calls follow the shape of the dose curve; as a rule, active = well fitted curve in the direction sought with a large enough effect; inconclusive = small, poorly fitted or top-dose-only effect, or another doubt; inactive = no such curve, though single readings can be large; an effect the other way counts as inactive or inconclusive.

SMILES	HCV inhibitor	Pf growth 48h	HCMV inh	Sm TGR block	SARS PLP yeast	Pf growth 96h
O=C(C[n+]1cc(-c2ccc(Cl)cc2)n2c1CCC2)N1c2ccccc2Sc2ccccc21	-5%	1.7µM*	-26	-2%	2%	?
O=C(NC(=S)NNC(=O)c1cnccn1)c1ccc(Cl)cc1	?	4.1µM*	94	14%	2%	?
COc1cccc(C(=O)N(Cc2cccnc2)c2nc3c(OC)ccc(C)c3s2)c1OC	.	.	0	27%	.	.
CC1(c2ccc3c(c2)OCCO3)NC(=O)N(CC(=O)Nc2ccccc2)C1=O (stereo unspecified)	6%	5%	1	-11%	-11%	?
CN1C=CC(=C2C(=O)c3ccccc3C2=O)C=C1	.	.	.	-2%[11.4 µM]	-10%	?
COc1ccc(-c2csc(NCCc3nc4cc(Cl)c(N5CCCCC5)cc4n3CCOCCO)n2)cc1	-20%	.	40	.	.	.
COc1cc(CNC(=O)c2ccc3c(c2)c(C)c(C)n3Cc2cccc(C)c2)cc(OC)c1OC	.	.	-87*	-8%	.	.
Cn1c(C(=O)NCCc2ccccc2)cc2sc(Cl)cc21	.	.	89	-4%	.	.
CCOC(=O)c1c(C)oc2nc(C)nc(N3CCN(c4ccccc4)CC3)c12	.	.	?	10%	.	.
O=C(CCl)NCCN1C(=O)S/C(=C\c2cccnc2)C1=O	-14%	?	-77*	40µM*	-1%	?
Cc1ccc(CNC(=O)Cc2c(C)c3c(cc(C)c4c(C)coc43)oc2=O)cc1	.	.	11	0%	.	.
CCCn1c(/C=C/c2cc[n+](C)cc2)nc2ccccc21	-18%	?	?	-23%	-6%	13µM*
CC1CCC[C@H](O)CCCCCc2cc(O)cc(O)c2C(=O)O1 (stereo partly specified)	1%[8.37 µM]	?	?	8%	0%	?
CCn1c(=O)c2cc(C(=O)NCC(OC)OC)sc2c2ccccc21	?	10%[0.00184 µM]	21	1%	-5%	1.5µM*
CC(C)(C)C(=O)Nc1ccc(C(=O)Nc2cc(NC(=O)c3ccc(NC(=O)C(C)(C)C)cc3)cc(C(=O)O)c2)cc1	0%	?	28	-14%	1%	-4%
CCc1cccc(NC(=O)Nc2csc3c2CCCC3)c1	.	.	6	6%	.	.
CCOc1ccc(C(C(=O)NCC2CCCO2)N(C(=O)c2snc(C(N)=O)c2N)c2cccc(F)c2)cc1 (stereo unspecified)	-25%	13µM*	-14	0%	-3%	28%
CC(C)C(C(=O)NCc1ccco1)N(C(=O)CNS(=O)(=O)c1ccccc1)c1ccccc1 (stereo unspecified)	3%	-9%	-34	.	-1%	i
Cc1ccc(S(=O)(=O)Nc2ccc3nc(C)sc3c2)c(C)c1	?	-25%	-33	-8%	6%	?
CC(C)(C)c1nc2scc(-c3ccc(Br)cc3)c2c(=O)o1	27%	-20%	-24	4%	-1%	?
CCOc1ccc(C(=O)Nc2ccc(C(=O)OCc3cc(=O)n4c(C)csc4n3)cc2)cc1	.	.	?	-9%	.	.
O=C(c1ccc2ncsc2c1)N1CCN(c2nc3ccccc3s2)CC1	5.6µM*	-15%	-74*	-21%	-5%	0%
COc1ccc(C(=O)N/N=C/c2ccc(OC)c(CN3CCCc4ccccc43)c2)cc1	6.3µM*	1.2µM*	?	1%	-12%	18%
CCSc1ncc(Cl)c(C(=O)N(Cc2ccccc2Cl)C2CCS(=O)(=O)C2)n1 (stereo unspecified)	.	.	16	6%	.	.
CCc1noc(C)c1C(=O)N1CCSC1=Nc1cccc(Cl)c1C	-23%	?	-82*	2%	-2%	2.9µM*
SMILES	HCV inhibitor	Pf growth 48h	HCMV inh	Sm TGR block	SARS PLP yeast	Pf growth 96h
CCN(CC)CCn1c(=N)n(CCOc2ccccc2Cl)c2ccccc21	.	.	-99*	1%	.	.
COc1ccc(OC)c(S(=O)(=O)NCc2nc3nc(C)cc(C)n3n2)c1	11%	-7%	-9	-6%	-1%	13µM*
COc1ccc(NC(=O)CSC2=Nc3ccccc3C3=NC(CCC(=O)NCCc4ccccc4)C(=O)N23)c(OC)c1 (stereo unspecified)	.	.	-37	13%	.	.
Cc1ccc(OCCNC(=O)CCNC(=O)c2ccc(Cl)cc2)cc1	14%	5%	-17	-1%	-2%	38%
COc1cccc(C(=O)NC(Cc2ccccc2)c2ccc3c(c2)OCCCO3)c1 (stereo unspecified)	?	.	11	-19%	4%	3.3µM*
CNC(=S)NNC(=O)c1ccccc1Br	16%	-16%	15	-1%	17%	9.3µM*
COc1cc(C2CC(=O)N(Cc3ccc(F)cc3)c3ccccc3S2)cc(OC)c1OC (stereo unspecified)	.	.	-82*	9%	.	.
Cc1ccc(-n2c(O)c(C=NCc3ccccn3)c3ccccc3c2=O)cc1	?	13%	-65*	-5%	-9%	10%
CC(Sc1nc(-c2ccccc2)nc2c1COC(C)(C)C2)C(=O)N1CCOCC1 (stereo unspecified)	10%	.	7	-7%	3%	8.3µM*
Nc1ccc(C(=O)N/N=C/c2cn(Cc3cccc(F)c3)c3ccccc23)cc1	?	-14%	.	0%	14%	-15%
COc1ccc(Cl)cc1-c1cc(C(=O)NCc2cccs2)[nH]n1	.	.	-2	.	.	.
CCc1ccc(OC(C)c2nc(-c3ccc(-n4cccc4)cc3)no2)cc1 (stereo unspecified)	.	.	-25	-5%	.	.
CN(CCc1ccccc1)C(=O)c1ccc(NC(=O)Cc2ccc(NC(=O)C3CCCN(C(=O)C4CCCCC4)C3)cc2)cc1 (stereo unspecified)	-2%[8.37 µM]	.	?	.	.	.
CCn1c(C)c(CS(=O)(=O)c2ccccc2)[nH]c1=O	0%	-5%	-27	0.028µM*	1%	17%
Cc1cc2nc(C3CCN(CC4COc5ccccc5O4)CC3)[nH]c2cc1C (stereo unspecified)	?	13µM*	-14	1%	1%	6%
COc1ccccc1NS(=O)(=O)c1ccc(C(=O)N2CCN(c3ccccn3)CC2)cc1	11µM*	.	12	.	-2%	.
CCN1CCN(c2ccc(NC(=O)c3ccc(Br)o3)cc2)CC1	-6%	58%	50	-22%	0%	44%
O=c1c(-c2ccc(Cl)cc2)coc2c(CN3CCCCC3)c(O)ccc12	11%	2.9µM*	22	4%	6%	-26%
Cn1cccc1CNCC(O)c1ccccc1 (stereo unspecified)	1%	?	10	-18%	-1%	35%
